Consider 18 molecules from PubChem BioAssay (NCI).

Molecules are shown by their SMILES. The panel holds about 79,000 compounds, 15% with a hit somewhere; the sample as a whole holds those more often. The source made the active and inactive calls. Rule as the data show it: active = growth inhibition above about 70%; inactive = the rest.

This assay in a line: NCI Yeast Anticancer Drug Screen. Data for the cln2 rad14 strain (AID 165).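 Also: 0% = growth equal to vehicle treated cultures.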 As to conditions: S. cerevisiae cln2 rad14 strain, at 50.0 µM, stronger effect = higher value. The method in brief: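 Compounds are applied to the cln2 rad14 yeast strain, and growth is then compared with that of vehicle-treated cultures to give inhibition.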
Regarding `CCCNC=O`, the growth inhibition is -14.4% (inactive).

`CN(C)c1ccc(/C=C(\C#N)c2ccccc2Br)cc1`: the growth inhibition was -28.2% (inactive). In the case of `CN(C)CCNc1ncnc2nc(-c3ccc4ccccc4c3)[nH]c12` it was 11.6% (inactive); in that of `CCCCCCC(=O)CC(SCCS)c1ccc(Cl)c(Cl)c1` (stereo not drawn), 5.8% (inactive); in that of `COC1=C(c2ccccc2)P(=O)(Cc2ccccc2)C2CCCC12` (stereo not drawn), 7.6% (inactive). In the case of `CNCC1OC(OC)C2OC(C)(C)OC12` (stereo not drawn) it was -25.5% (inactive).

As to `CCCCCCCC/C=C/CCCCCCCC(=O)NN(C)C`, the growth inhibition is -59.2% (inactive). For `COCC1OC(n2cc(C)c(=O)n(C)c2=O)CC1OC` (stereo not drawn), the growth inhibition was -7.15% (inactive). In the case of `CCCCCCCCCCCCCCCCCC1=NCC(C)O1` (stereo not drawn) it was 19.6% (inactive); in that of `CC(=O)c1cccc(NC(=O)Oc2ccc(C(=O)OCc3ccccc3)cc2)c1`, 42.8% (inactive). `CCOCCOC(=O)CCCCCCCCC(=O)OCCOCC`: the growth inhibition is 37.9% (inactive).

With `Cc1ccccc1NC(=O)CC(=O)N1N=C(N(CCC#N)c2ccccc2Cl)CC1c1ccccc1` (stereo not drawn), the growth inhibition is 16.4% (inactive).

Take `CS/C(=C\c1ccc(C(=O)c2ccc(C)cc2)n1C)S(C)=O` (stereo not drawn): the growth inhibition was 11.1% (inactive). `COC(=O)c1oc([N+](=O)[O-])c(-c2ccccc2)c1-c1ccccc1`: the growth inhibition is -11.5% (inactive). As to `CCN(CC)c1ccc2c(c1)Cc1ccccc1-2`, the growth inhibition was 4.4% (inactive). For `C=C(C)C(O)C(O)C(=C)C` (stereo not drawn), the growth inhibition was -1.7% (inactive). As for `CNc1ccn(C2OC(CO)C(O)C2O)c(=O)n1` (stereo not drawn), the growth inhibition is 11.9% (inactive). As for `COC(=O)C(/C(=N/N)C(=O)Nc1cc(Cl)ccc1Cl)c1nc2ccc([N+](=O)[O-])cc2[nH]c1=O` (stereo not drawn), the figure is 10.5% (inactive).
